62 compounds from PubChem BioAssay AID652104 (National Center for Advancing Translational Sciences (NCATS), 2013) can be followed below.

Out of some 410,000 compounds screened, about 7,200 (1.8%) were called active. Roughly 7% stayed inconclusive and do not appear here. The entries come from a sample that favours actives as a whole. Values without a mark were called inactive. Calls come from the whole dose curve; as a rule, active = well fitted activation curve with a large enough effect; inconclusive = small, poorly fitted or top-dose-only effect, or another doubt; inactive = no such curve, though single readings can be large or run the other way.
Potency is the fitted concentration of half-maximal effect.

This test can be described thus: qHTS of TDP-43 Inhibitors. For growth rescue (activation): % of control where 0% means no effect. Note: nearly all actives have a fitted effect of over 50% in size. Particulars: TDP-43 expressing yeast growth rescue, BacTiter-Glo, 24 h; series mostly up to 46.1 µM; growth rescue (activation): at the top concentration. From the text:
The goal of this project is to identify new chemical probes capable of reversing the toxicity associated with TDP-43 which is associated with frontotemporal lobar degeneration and amyotrophic lateral sclerosis. These compounds will provide a complementary approach to deciphering the tangled mechanisms of toxicity and protection that we have uncovered through genome-wide genetic screens and are beginning to uncover in a large-scale proteomics analysis with mass spectroscopy.
To this end, a miniaturized assay was developed to be screened against the Molecular Libraries Small Molecule Repository (MLSMR) to discover TDP-43 inhibitors. Please note that in the set-up this yeast-based assay compounds that inhibit as TDP-43, have a read-out as activators.
NIH Chemical Genomics Center [NCGC]
NIH Molecular Libraries Probe Centers Network [MLPCN]
Assay Submitter (PI): Susan Lindquist, Whitehead Institute/MIT
Dispense 2.5 microL yeast galactose medium per 1536-well plate, pin compound, dispense 2.5 microL TDP-43 expressing yeast in galactose medium at OD600=0.02 (pregrown in raffinose medium to mid-log phase) per well, incubate for 24 hr at 30 deg C, and cell growth will be measured using 5 microL of Bactiter/Glo reagent to entire plate and read using Luminescence Protocol in ViewLux.
A general note: qHTS replaces the single test concentration by a dilution series.
On to `COC(C/C=C/C(=O)[C@@H](C)OCc1ccccc1)OC`, for which the Potency was 20 µM (active).

`NC(=O)C1CCN(C(=O)c2ccc(F)c(S(=O)(=O)N3CCOCC3)c2)CC1`: the “growth rescue (activation)” value was -2.43%.

Regarding `CC1CCN(c2ccc(S(=O)(=O)Nc3cc(C(=O)O)cc(C(=O)O)c3)cc2[N+](=O)[O-])CC1`, the “growth rescue (activation)” value was -26.1%.

Regarding `Cc1cc(C)cc(OCC(=O)Nc2c(C(=O)c3ccccc3)oc3ccccc23)c1`, the “growth rescue (activation)” value was 0%.

Take `COc1ccc(CCNC(=O)c2ccc(-n3c(C)cc4c3CCCC4)cc2)cc1OC`: the “growth rescue (activation)” value was 0.348%.

`CC1CCN(S(=O)(=O)c2ccc3c(ccn3CCC(=O)NCc3ccc(N(C)C)cc3)c2)CC1`: the “growth rescue (activation)” value is 10.3%.

With `CC1CCC2(CC1)N=C(c1ccccc1)C(=O)N2CC(=O)Nc1ccc(F)c(Cl)c1` (configuration not stated), the “growth rescue (activation)” value is 15.2%.

Consider `OC(COCC1COc2ccccc2O1)CN1CCN(c2ccc(F)cc2)CC1` (configuration not stated), for which the “growth rescue (activation)” value is -0.0818%.

Consider `Cc1ccc(Cl)cc1NC(=O)NC1COc2ccccc2C1` (configuration not stated), for which the “growth rescue (activation)” value is 9.24%.

In the case of `O=C1NC(c2cc3c(cc2Cl)OCO3)Oc2ccccc21` (configuration not stated), the Potency was 22.4 µM (active).

`CC1COc2ccccc2N1S(=O)(=O)c1ccccc1` (configuration not stated): the “growth rescue (activation)” value was 10.5%.

Regarding `Nc1c(-c2cccc(Cl)c2)cnn1-c1cccc([N+](=O)[O-])c1`, the Potency was 10 µM (active).

As to `Cc1n[nH]c(C)c1S(=O)(=O)N1CCCC(C(=O)NCC2COc3ccccc3O2)C1` (configuration not stated), the “growth rescue (activation)” value was -1.06%.

As to `COc1ccccc1Nc1c2c(nc3ccc(NC(=O)/C=C/c4cc(OC)c(OC)c(OC)c4)cc13)CCCC2`, the “growth rescue (activation)” value is 4.53%.

With `CCc1ccc(NC(=O)C2CCCN2S(=O)(=O)c2ccc3nc(-c4ccccc4)[nH]c3c2)cc1` (configuration not stated), the “growth rescue (activation)” value was 5.07%.

Regarding `C=Cc1ccc(Cn2c(C(=O)OC)cc3sc(C)cc32)cc1`, the “growth rescue (activation)” value is 2.65%.

For `CCN1CCN(c2ncc3c(n2)CC(c2ccccc2O)CC3=O)CC1` (configuration not stated), the “growth rescue (activation)” value was 6.42%.

On to `Cc1ccc(-n2c3nc(=O)[nH]c(=O)c-3cc3c(Cl)cccc32)cc1`, for which the “growth rescue (activation)” value was -6.07%.

On to `Cc1ccc(CNC(=O)c2c(O)nc3c(C)cccn3c2=O)cc1`, for which the “growth rescue (activation)” value was -15.7%.

As to `CCOc1cc(C(=O)Nc2nnc3n2CCS3)cc(OCC)c1OCC`, the “growth rescue (activation)” value is 29.6%.

On to `Cc1ccccc1NC(=O)Cn1c(=O)n(CCCCC(=O)NCc2ccccc2Cl)c(=O)c2ccccc21`, for which the “growth rescue (activation)” value was 3.55%.

For the compound `Cc1ccc(C)c(NC(=O)Cn2ccn(-c3ccc(F)cc3)c(=O)c2=O)c1`, the “growth rescue (activation)” value is 8.45%.

`CCCCC(=O)Nc1ccccc1N1CCN(c2ccc(F)cc2)CC1`: the Potency is 22.4 µM (active).

Regarding `COc1ccccc1-c1cc(C(F)(F)F)nc(S(=O)(=O)CCCC(=O)Nc2cc(C)ccc2O)n1`, the “growth rescue (activation)” value is 6.95%.

As for `CSc1ccccc1NC(=O)CCS(=O)(=O)c1nc(-c2cccs2)cc(C(F)(F)F)n1`, the “growth rescue (activation)” value is 21.7%.

As for `CCOC(=O)c1ccc(NC(=O)c2ncn(-c3ccccc3)n2)cc1`, the “growth rescue (activation)” value was 22.4%.

With `Cc1cccc(N2CCN(C(=O)c3ccc(Nc4nc5ccccc5n5nnnc45)cc3)CC2)c1C`, the “growth rescue (activation)” value was 14.8%.

`CN1c2ccc(C=O)c3c(C=O)ccc(c23)N(C)C1(C)C`: the “growth rescue (activation)” value is 27.6%.

`Cc1ccc(C(=O)CC2(O)C(=O)N(CCc3ccccc3)c3ccc(Br)cc32)cc1` (configuration not stated): the Potency was 35.5 µM (active).

For the compound `CCOc1ccc(OCC)c(Nc2nc3ccccc3n3nnnc23)c1`, the “growth rescue (activation)” value was 22.7%.

In the case of `Cc1ccc(S(=O)(=O)N2CCCc3cc(NS(=O)(=O)c4cc(C)ccc4C)ccc32)cc1`, the growth rescue (activation) is 0% [at 9.22 µM].

Consider `CCn1nnc2cc(C(=O)Nc3ccc(C(=O)OC(C)C)cc3)ccc21`, for which the Potency was 11.2 µM (active).

For `CNC(=O)c1ccc(-c2nc(CN3CCc4ccccc43)c(C)o2)cc1`, the Potency is 10 µM (active).

For `Fc1ccc2nc(Nc3nc4c(s3)CCCC4)sc2c1`, the Potency is 2.24 µM (active).

For the compound `Cc1ccc2c(c1)N(C(=O)CCC(=O)NCc1ccccc1F)CC(C)O2` (configuration not stated), the “growth rescue (activation)” value is -10.1%.

`CCn1nnnc1SCC(=O)c1ccc(C)cc1C`: the “growth rescue (activation)” value was 6.07%.

As for `COc1ccccc1N1CCN(c2ncnc3onc(-c4cccc(Cl)c4)c23)CC1`, the “growth rescue (activation)” value was 17.6%.

Turning to `CN(Cc1ccccc1)c1ccc(-c2nc(-c3ccccc3)no2)cc1[N+](=O)[O-]`, the “growth rescue (activation)” value was -8.76%.

In the case of `Cc1nc(SCC(=O)Nc2ccc(C(=O)O)cc2)n[nH]1`, the “growth rescue (activation)” value is 5.36%.

Regarding `CCC(=O)N1CCc2cc(S(=O)(=O)NC(C(=O)Nc3ccc(C(C)=O)cc3)C(C)C)ccc21` (configuration not stated), the “growth rescue (activation)” value is 10.8%.

Turning to `CCc1ccc(NC(=O)c2nn(-c3ccc(C)cc3)c(=O)n(C)c2=O)cc1`, the growth rescue (activation) is 19% [at 9.22 µM].

For the compound `COC(=O)c1cnc(N2CCN(c3ccccc3OC)CC2)c2ccccc12`, the “growth rescue (activation)” value is 15.4%.

`CCC(=O)c1cc(F)ccc1OCC(=O)Nc1ccc2c(c1)OCCO2`: the “growth rescue (activation)” value was 12.9%.

Consider `CCOC(=O)c1cnc(SCC(=O)Nc2cccc(OC)c2)nc1N`, for which the “growth rescue (activation)” value was -2.32%.

As for `COc1ccccc1N1CCN(c2ccc([N+](=O)[O-])nc2)CC1`, the “growth rescue (activation)” value was 27.6%.

In the case of `O=C(COC(=O)COc1cccc(F)c1)NCC1CCCCC1`, the “growth rescue (activation)” value is -6.18%.

Consider `COC(=O)c1ccccc1NC(=O)CSc1n[nH]c(-c2ccncc2)n1`, for which the “growth rescue (activation)” value was -12.9%.

As to `O=C(Nc1ccc(C(=O)OCc2cc(=O)n3nc(C4CC4)sc3n2)cc1)c1ccc(F)cc1`, the “growth rescue (activation)” value is 11%.

Take `CC(Cc1cccs1)N(Cc1ccc(Cl)cc1)C(=O)c1ccncc1` (configuration not stated): the Potency was 35.5 µM (active).

`Cc1ccc(C(=O)O/N=C(\N)c2ccccn2)cc1Cl`: the Potency is 7.08 µM (active).

In the case of `CCCCNC(=O)c1ccc2c(c1)NC(=O)C(C(C)C)N2` (configuration not stated), the “growth rescue (activation)” value is 10.5%.

With `Cc1cc(C)cc(Nc2ncnc3onc(-c4ccc(F)cc4)c23)c1`, the “growth rescue (activation)” value is 21.2%.

For `COc1ccc(CNC(=O)CSCc2nc(-c3ccccc3F)oc2C)cc1`, the “growth rescue (activation)” value is 16.5%.

Consider `CCOc1cc(/C=N/O)cc(Br)c1OC`, for which the Potency is 11.2 µM (active).

As for `COc1ccccc1N1CCN(CCCCOc2ccc(F)cc2)CC1`, the “growth rescue (activation)” value is 1.12%.

`CCOc1ccc(OCC)c(NC(=O)c2c(C)nn(-c3ccccc3)c2-n2cccc2)c1`: the “growth rescue (activation)” value is 12.9%.

As for `CCc1ccccc1N1CC(c2nc3ccccc3n2CCCCOc2ccccc2)CC1=O` (configuration not stated), the “growth rescue (activation)” value was 11.4%.

`O=C(Nc1ccc(Br)cc1)c1cc2nc(-c3ccccc3)cc(-c3ccccc3)n2n1`: the “growth rescue (activation)” value was 10.6%.

For `O=C(CSc1nccn1C1CCCC1)Nc1cc(C(F)(F)F)ccc1Cl`, the “growth rescue (activation)” value was 25.6%.

With `CC(=O)Nc1ccc(NC(=O)CSc2nnnn2-c2ccccc2F)cc1`, the “growth rescue (activation)” value was 0%.

Regarding `Cc1ccc2c(=O)cc(C(=O)Nc3sc4c(c3C(=O)NCc3cccnc3)CCCC4)oc2c1`, the “growth rescue (activation)” value is 15.4%.

For the compound `CCOC(=O)c1c(S(=O)(=O)N2CCCC(C(=O)NCc3cccc(C)c3)C2)c(C)n(C)c1C` (configuration not stated), the “growth rescue (activation)” value was 6.82%.
